# Laboratory results taken from PubChem BioAssay (EPA / NIEHS).
# Values joined by “and” are separate entries in the source; they are usually repeats but may differ in a detail not shown here. Equal values may be shown once. Records with an inconclusive call do not appear. The source holds several records for some structures; these can differ, active in one and inactive in another. Active and inactive are the calls of the source. The calls were made as follows, unless noted: active = hit-call score of the fitted dose curve at least 0.9, where 1 is the maximum; inconclusive = response in the unintended direction; inactive = score below 0.9.
# Columns and labels:
# [1] = target: human CYP2C9, CYP2C9 (gene 1559) (UniProt P11712); assay: NVS_ADME_hCYP2C9: NovaScreen (NVS) CYP450-related Enzyme Activity (ADME) Assay for human CYP2C9 (AID 2283108)
# How it was run: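 Recombinant human CYP2C9 expressed in SF9 cells, fluorogenic substrate, fluorescence read 0.75 h after dosing. Chemicals first run in duplicate at 10 uM, with actives followed in concentration series; loss of signal versus acetonitrile baseline.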
# [2] = target: Cytochrome P450 3A4 (Homo sapiens) (UniProt P08684); assay: NVS_ADME_hCYP3A4: NovaScreen (NVS) CYP450-related Enzyme Activity (ADME) Assay for human CYP3A4 (AID 2283110)
# How it was run: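 Cell-free recombinant enzyme expressed in insect cells; fluorescent substrate turnover read after 0.33 h, acetonitrile as negative control. Primary screen in duplicate at 10 uM, actives then tested in concentration series.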
# [3] = target: rat CYP2A1, Cyp2a1 (gene 24894) (UniProt P11711); assay: NVS_ADME_rCYP2A1: NovaScreen (NVS) CYP450-related Enzyme Activity (ADME) Assay for rat CYP2A1 (AID 2283114; active = hit-call score of the fitted dose curve at least 0.9, where 1 is the maximum; inactive = score below 0.9)
# How it was run: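 Recombinant rat CYP2A1, cell-free, fluorogenic substrate turnover read by fluorescence intensity 0.75 h after dosing. Primary screen at 10 uM in duplicate; actives rerun as concentration-response up to 20 uM; loss of signal versus acetonitrile control.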
# [4] = target: rat CYP2A2, Cyp2a2 (gene 24895) (UniProt P15149); assay: NVS_ADME_rCYP2A2: NovaScreen (NVS) CYP450-related Enzyme Activity (ADME) Assay for rat CYP2A2 (AID 2283116)
# How it was run: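 Cell-free recombinant rat CYP2A2 activity with fluorogenic substrate, fluorescence read 0.2 h after dosing. Chemicals screened at 10 uM in duplicate, hits then run in concentration-response up to 20 uM; signal loss versus acetonitrile baseline.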
# [5] = target: rat CYP2C11, Cyp2c11 (gene 29277) (UniProt P08683); assay: NVS_ADME_rCYP2C11: NovaScreen (NVS) CYP450-related Enzyme Activity (ADME) Assay for rat CYP2C11 (AID 2283118)
# Description: (§1) NVS_ADME_rCYP2C11 is a biochemical, single-readout assay that uses extracted gene-proteins in a cell-free assay. Measurements were taken 0.33 hour after chemical dosing in a 96-well plate.NVS_ADME_rCYP2C11 is one of one assay component(s) measured or calculated from the NVS_ADME_rCYP2C11 assay. It is designed to make measurements of enzyme activity, a form of enzyme reporter, as detected with fluorescence intensity signals by Fluorescence technology.Data from the assay component NVS_ADME_rCYP2C11 was analyzed into 1 assay endpoint. This assay endpoint, NVS_ADME_rCYP2C11, was analyzed in the positive analysis fitting direction relative to Acetonitrile as the negative control and baseline of activity. Using a type of enzyme reporter, loss-of-signal activity can be used to understand changes in the enzymatic activity as they relate to the gene Cyp2c11. Furthermore, this assay endpoint can be referred to as a primary readout, because this assay has produced multiple assay endpoints where this one serves a enzymatic activity function. To generalize the intended target to other relatable targets, this assay endpoint is annotated to the cyp intended target family, where the subfamily is xenobiotic metabolism.
# (§2) Binding assays used specific radioligands (tritiated, iodinated) with non-radioactive competitive displacement ligands in agonist or antagonist protocols (as indicated) and various reference compounds and inhibitors to titrate specific binding to receptors and transporters. Most enzyme assays (CYPs, kinases, phosphatases, proteases, HDACs) used recombinant protein and specific substrates (fluorescence mostly, some colorimetric and radioactive) and inhibitors, followed by a biochemical separation of substrate and product. All assays for the biochemical HTS were initially run in duplicate at a single concentration (10 uM for CYP450 assays and 25 uM for all others). […] Each assay was run with positive and negative controls, and concurrent controls on every plate. The follow-up (secondary) screen tested active chemical-pairs in concentration series, as well as a few additional assays not tested in the primary screen, some selected negative inactives, and several cases re-run in the concentration series for confirmatory purposes.
# [6] = test system: rat CYP2C6, gene 293989; assay: NVS_ADME_rCYP2C6: NovaScreen (NVS) CYP450-related Enzyme Activity (ADME) Assay for rat CYP2C6 (AID 2283120)
# How it was run: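 Cell-free recombinant rat CYP2C6 with fluorogenic substrate, read by fluorescence 1 h after dosing; acetonitrile as negative control. Primary screen at 10 uM in duplicate, actives then in concentration-response up to 20 uM.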
# [7] = target: rat CYP2C13, Cyp2c13 (gene 171521) (UniProt P20814); assay: NVS_ADME_rCYP2C13: NovaScreen (NVS) CYP450-related Enzyme Activity (ADME) Assay for rat CYP2C13 (AID 2283121)
# Description: as §1, with “NVS_ADME_rCYP2C13” for “NVS_ADME_rCYP2C11”, “0.75” for “0.33”, “plate.NVS_ADME_rCYP2C13” for “plate.NVS_ADME_rCYP2C11”, “NVS_ADME_rCYP2C13,” for “NVS_ADME_rCYP2C11,”, “Cyp2c13.” for “Cyp2c11.”
# as §2
# [8] = target: human CYP1A2, CYP1A2 (gene 1544) (UniProt P05177); assay: NVS_ADME_hCYP1A2: NovaScreen (NVS) CYP450-related Enzyme Activity (ADME) Assay for human CYP1A2 (AID 2283102);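 as to AC50: potency for inhibition since loss of fluorescence marks reduced CYP1A2 activity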
# How it was run: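 Recombinant human CYP1A2 from insect cells, cell-free, fluorogenic substrate; read 0.5 h after dosing with loss of fluorescence signal indicating inhibition. Primary screen in duplicate at 10 uM, acetonitrile as negative control.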
# [9] = target: human CYP2B6, CYP2B6 (gene 1555) (UniProt P20813); assay: NVS_ADME_hCYP2B6: NovaScreen (NVS) CYP450-related Enzyme Activity (ADME) Assay for human CYP2B6 (AID 2283101)
# How it was run: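 Cell-free recombinant enzyme assay with a fluorogenic substrate; fluorescence intensity read 1 hour after dosing. Loss of signal relative to acetonitrile negative control indicates inhibition. Primary screen run in duplicate at 10 uM, actives then tested in concentration series.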
# [10] = target: human CYP2D6, CYP2D6 (gene 1565) (UniProt P10635); assay: NVS_ADME_hCYP2D6: NovaScreen (NVS) CYP450-related Enzyme Activity (ADME) Assay for human CYP2D6 (AID 2283107)
# How it was run: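 Cell-free assay using recombinant human CYP2D6 expressed in insect cells, with a fluorogenic substrate read after 1 h. Primary screen in duplicate at 10 uM; actives followed up in concentration series. Loss of signal fitted relative to acetonitrile.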
# Chain of rat CYP2A1, Cyp2a1 (gene 24894) (P11711 whole entry, looked up): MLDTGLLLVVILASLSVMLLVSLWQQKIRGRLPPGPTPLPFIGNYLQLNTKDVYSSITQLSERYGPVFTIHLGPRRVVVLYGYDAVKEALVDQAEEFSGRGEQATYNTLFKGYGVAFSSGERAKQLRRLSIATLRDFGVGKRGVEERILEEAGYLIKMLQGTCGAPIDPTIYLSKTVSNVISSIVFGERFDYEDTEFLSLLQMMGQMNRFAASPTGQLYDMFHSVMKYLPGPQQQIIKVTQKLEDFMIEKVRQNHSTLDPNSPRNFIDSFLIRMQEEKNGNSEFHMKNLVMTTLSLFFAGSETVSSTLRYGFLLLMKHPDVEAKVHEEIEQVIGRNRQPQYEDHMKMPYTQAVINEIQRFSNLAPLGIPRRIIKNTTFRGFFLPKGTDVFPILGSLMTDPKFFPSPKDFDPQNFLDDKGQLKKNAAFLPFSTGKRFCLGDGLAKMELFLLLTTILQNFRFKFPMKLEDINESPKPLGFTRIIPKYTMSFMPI
# Chain of human CYP2D6, CYP2D6 (gene 1565) (P10635 whole entry, looked up): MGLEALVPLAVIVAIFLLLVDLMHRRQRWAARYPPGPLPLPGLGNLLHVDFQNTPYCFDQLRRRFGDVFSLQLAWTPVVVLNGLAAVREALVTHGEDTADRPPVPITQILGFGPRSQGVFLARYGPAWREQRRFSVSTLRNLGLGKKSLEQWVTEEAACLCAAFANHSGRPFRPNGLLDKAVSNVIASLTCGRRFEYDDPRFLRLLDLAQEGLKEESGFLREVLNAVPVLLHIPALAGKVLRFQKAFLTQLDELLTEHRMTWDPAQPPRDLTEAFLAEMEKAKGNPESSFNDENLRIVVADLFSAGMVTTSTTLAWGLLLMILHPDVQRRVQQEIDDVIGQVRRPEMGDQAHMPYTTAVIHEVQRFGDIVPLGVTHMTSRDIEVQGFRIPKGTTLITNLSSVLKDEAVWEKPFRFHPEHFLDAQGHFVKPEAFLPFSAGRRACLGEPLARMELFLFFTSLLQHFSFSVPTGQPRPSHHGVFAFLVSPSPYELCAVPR
# Chain of human CYP2B6, CYP2B6 (gene 1555) (P20813 whole entry, looked up): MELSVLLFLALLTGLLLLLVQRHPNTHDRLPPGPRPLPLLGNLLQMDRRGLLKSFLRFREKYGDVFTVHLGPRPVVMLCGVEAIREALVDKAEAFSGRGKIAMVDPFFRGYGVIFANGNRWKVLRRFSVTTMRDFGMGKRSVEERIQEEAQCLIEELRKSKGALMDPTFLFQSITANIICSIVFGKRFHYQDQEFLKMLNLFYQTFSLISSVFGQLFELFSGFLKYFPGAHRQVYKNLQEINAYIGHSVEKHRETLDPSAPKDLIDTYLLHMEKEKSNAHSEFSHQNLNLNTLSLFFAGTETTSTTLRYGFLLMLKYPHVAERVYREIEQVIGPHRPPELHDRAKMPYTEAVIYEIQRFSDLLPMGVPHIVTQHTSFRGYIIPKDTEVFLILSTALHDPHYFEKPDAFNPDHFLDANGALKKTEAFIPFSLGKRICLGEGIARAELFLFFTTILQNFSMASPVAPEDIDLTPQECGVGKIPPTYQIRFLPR
# Chain of rat CYP2C11, Cyp2c11 (gene 29277) (P08683 whole entry, looked up): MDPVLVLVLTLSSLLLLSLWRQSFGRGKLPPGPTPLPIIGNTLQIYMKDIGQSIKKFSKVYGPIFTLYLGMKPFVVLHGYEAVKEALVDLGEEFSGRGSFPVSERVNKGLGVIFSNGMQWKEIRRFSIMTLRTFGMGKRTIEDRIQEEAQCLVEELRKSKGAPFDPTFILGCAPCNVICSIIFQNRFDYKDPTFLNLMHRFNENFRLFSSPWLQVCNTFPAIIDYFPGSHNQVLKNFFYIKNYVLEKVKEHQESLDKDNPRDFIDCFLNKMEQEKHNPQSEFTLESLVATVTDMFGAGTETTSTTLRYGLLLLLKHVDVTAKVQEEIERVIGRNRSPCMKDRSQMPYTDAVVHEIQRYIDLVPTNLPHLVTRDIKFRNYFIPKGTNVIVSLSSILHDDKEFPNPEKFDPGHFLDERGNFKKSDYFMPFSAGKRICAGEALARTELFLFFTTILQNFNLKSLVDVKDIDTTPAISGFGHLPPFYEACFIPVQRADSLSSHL
# Chain of rat CYP2C13, Cyp2c13 (gene 171521) (P20814 whole entry, looked up): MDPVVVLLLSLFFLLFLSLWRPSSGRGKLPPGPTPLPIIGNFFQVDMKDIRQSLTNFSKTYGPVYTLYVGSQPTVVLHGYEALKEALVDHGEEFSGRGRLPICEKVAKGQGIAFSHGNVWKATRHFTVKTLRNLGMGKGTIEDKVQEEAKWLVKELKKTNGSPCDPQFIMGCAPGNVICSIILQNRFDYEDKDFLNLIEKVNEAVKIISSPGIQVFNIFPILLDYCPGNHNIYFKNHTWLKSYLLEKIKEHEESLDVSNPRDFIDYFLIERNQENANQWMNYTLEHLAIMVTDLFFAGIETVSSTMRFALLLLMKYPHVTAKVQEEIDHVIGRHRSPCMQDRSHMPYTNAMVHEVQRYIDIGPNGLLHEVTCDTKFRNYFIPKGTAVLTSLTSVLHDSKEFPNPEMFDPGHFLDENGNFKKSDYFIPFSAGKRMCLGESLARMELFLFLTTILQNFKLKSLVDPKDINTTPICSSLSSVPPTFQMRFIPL
# Chain of human CYP1A2, CYP1A2 (gene 1544) (P05177 whole entry, looked up): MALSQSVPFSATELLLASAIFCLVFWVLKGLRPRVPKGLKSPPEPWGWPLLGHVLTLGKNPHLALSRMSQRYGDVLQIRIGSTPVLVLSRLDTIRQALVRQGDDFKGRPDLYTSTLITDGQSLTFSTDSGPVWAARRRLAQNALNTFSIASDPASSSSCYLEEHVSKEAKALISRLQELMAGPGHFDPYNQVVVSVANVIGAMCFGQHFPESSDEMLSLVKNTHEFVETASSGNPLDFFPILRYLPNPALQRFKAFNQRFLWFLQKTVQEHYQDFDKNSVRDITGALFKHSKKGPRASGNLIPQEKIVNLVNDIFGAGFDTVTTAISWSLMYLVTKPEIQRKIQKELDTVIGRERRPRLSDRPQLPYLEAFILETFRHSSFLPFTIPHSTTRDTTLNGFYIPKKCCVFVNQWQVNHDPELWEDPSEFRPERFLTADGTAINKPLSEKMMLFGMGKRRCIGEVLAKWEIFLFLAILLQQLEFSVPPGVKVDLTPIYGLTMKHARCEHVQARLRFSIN
# Chain of Cytochrome P450 3A4 (Homo sapiens) (P08684 whole entry, looked up): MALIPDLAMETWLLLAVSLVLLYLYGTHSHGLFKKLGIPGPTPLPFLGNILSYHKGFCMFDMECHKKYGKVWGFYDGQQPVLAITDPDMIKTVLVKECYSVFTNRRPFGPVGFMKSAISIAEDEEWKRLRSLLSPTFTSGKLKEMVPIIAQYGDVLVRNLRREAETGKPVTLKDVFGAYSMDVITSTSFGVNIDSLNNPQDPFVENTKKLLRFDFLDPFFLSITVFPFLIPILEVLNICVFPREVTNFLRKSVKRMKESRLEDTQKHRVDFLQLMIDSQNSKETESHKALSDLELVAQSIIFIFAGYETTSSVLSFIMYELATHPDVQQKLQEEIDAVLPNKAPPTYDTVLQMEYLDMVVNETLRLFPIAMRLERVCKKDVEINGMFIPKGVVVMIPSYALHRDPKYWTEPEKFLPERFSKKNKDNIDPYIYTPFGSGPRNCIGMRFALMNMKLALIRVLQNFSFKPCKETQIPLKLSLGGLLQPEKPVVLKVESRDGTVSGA
# Chain of human CYP2C9, CYP2C9 (gene 1559) (P11712 whole entry, looked up): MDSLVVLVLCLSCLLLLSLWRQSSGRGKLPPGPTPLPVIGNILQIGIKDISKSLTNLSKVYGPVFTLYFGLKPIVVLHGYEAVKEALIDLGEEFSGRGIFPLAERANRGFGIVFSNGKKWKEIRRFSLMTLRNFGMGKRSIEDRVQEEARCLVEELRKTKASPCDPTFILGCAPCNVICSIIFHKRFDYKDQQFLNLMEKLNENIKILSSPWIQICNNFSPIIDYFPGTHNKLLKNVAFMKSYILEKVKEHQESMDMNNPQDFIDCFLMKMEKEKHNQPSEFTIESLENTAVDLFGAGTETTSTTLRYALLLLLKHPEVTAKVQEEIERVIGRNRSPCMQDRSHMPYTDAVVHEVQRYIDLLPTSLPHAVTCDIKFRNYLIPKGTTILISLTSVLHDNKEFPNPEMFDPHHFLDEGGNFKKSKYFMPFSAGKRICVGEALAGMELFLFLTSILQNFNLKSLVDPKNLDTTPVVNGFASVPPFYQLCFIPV
# Chain of rat CYP2A2, Cyp2a2 (gene 24895) (P15149 whole entry, looked up): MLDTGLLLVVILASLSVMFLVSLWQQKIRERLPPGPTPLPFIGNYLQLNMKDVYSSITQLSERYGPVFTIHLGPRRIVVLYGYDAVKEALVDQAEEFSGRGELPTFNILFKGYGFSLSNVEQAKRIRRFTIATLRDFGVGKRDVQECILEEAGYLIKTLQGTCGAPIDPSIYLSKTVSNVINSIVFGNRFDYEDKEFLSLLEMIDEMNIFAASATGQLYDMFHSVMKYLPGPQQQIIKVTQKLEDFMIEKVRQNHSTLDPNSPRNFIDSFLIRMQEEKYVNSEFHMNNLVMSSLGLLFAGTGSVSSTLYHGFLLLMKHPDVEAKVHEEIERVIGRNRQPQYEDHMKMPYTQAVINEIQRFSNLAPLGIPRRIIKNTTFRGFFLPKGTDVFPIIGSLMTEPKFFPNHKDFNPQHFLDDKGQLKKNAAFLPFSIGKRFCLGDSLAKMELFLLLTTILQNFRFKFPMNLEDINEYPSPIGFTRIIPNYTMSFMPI
smiles,measurement,setting,value
Oc1ccc(C(c2ccc(O)cc2)C(Cl)(Cl)Cl)cc1,AC50,[1],2.08 µM (active)
same,AC50,[2],7.75 µM (active)
same,AC50,[3],1.29 µM (active)
same,AC50,[4],1.02 µM (active)
same,AC50,[5],0.188 µM (active)
same,AC50,[6],2.57 µM (active)
same,AC50,[7],883 nM (active)
CC(=O)[C@H]1CC[C@H]2[C@@H]3CCC4=CC(=O)CC[C@]4(C)[C@H]3CC[C@]12C,AC50,[1],7.34 µM (active)
same,outcome,[1],inactive
same,AC50,[2],5.46 µM (active) and 2.77 µM (active)
same,AC50,[4],3.07 µM (active) and 7.82 µM (active) and 6.94 µM (active)
same,AC50,[5],3.08 µM (active) and 6.76 µM (active)
CC(C)(C)[C@@H](O)[C@@H](Cc1ccc(Cl)cc1)n1cncn1,AC50,[1],6.81 µM (active)
same,AC50,[2],2.68 µM (active)
same,AC50,[3],1.7 µM (active)
same,AC50,[4],0.0348 µM (active)
same,AC50,[5],2.05 µM (active)
same,AC50,[7],370 nM (active)
CCOC(=O)C(C)Oc1ccc(Oc2nc3ccc(Cl)cc3o2)cc1 (stereo not given),outcome,[8],inactive
same,AC50,[4],2 µM (active)
CCCCC(CC)CN1C(=O)C2C3C=CC(C3)C2C1=O (stereo not given),AC50,[8],5.57 µM (active)
same,AC50,[2],3 µM (active)
CCOC(=O)[C@H](C)Oc1ccc(Oc2nc3ccc(Cl)cc3o2)cc1,outcome,[8],inactive
same,AC50,[4],10 µM (active)
N#CSCSc1nc2ccccc2s1,AC50,[9],1.87 µM (active)
same,AC50,[8],3.44 µM (active)
same,AC50,[10],1.99 µM (active) and 1.9 µM (active)
same,AC50,[1],1.77 µM (active) and 5.62 µM (active)
same,AC50,[5],9.17 µM (active)
CCCCC(CC)COC(=O)c1ccccc1C(=O)O (stereo not given),AC50,[1],5.35 µM (active)
c1ccc2[nH]c(-c3cscn3)nc2c1,AC50,[8],2.47 µM (active)
C=CCOC(Cn1ccnc1)c1ccc(Cl)cc1Cl (stereo not given),AC50,[9],0.188 µM (active)
same,AC50,[10],3.95 µM (active)
same,AC50,[1],0.379 µM (active)
same,AC50,[3],0.187 µM (active)
same,AC50,[4],0.0175 µM (active)
same,AC50,[5],0.463 µM (active)
same,AC50,[6],0.452 µM (active)
CN(C)C(=O)Nc1ccc(Cl)c(Cl)c1,AC50,[8],1.63 µM (active)
same,AC50,[3],0.316 µM (active)
CSC(=O)c1cccc2nnsc12,AC50,[8],0.653 µM (active)
same,AC50,[10],3.55 µM (active)
COC(=O)c1ccccc1S(=O)(=O)NC(=O)Nc1nc(OC(F)F)cc(OC(F)F)n1,AC50,[8],5.43 µM (active)
CCCCCOC(=O)COc1cc(N2C(=O)C3=C(CCCC3)C2=O)c(F)cc1Cl,AC50,[8],1.29 µM (active)
same,outcome,[1],inactive
same,outcome,[3],inactive
CCCCOCCOCCOCc1cc2c(cc1CCC)OCO2,AC50,[9],10 µM (active)
same,AC50,[8],1.53 µM (active)
same,AC50,[10],3.87 µM (active)
same,AC50,[1],4.31 µM (active)
same,outcome,[3],inactive
same,AC50,[5],7.57 µM (active)
same,AC50,[6],6.42 µM (active)
COC(=O)c1ccccc1C(=O)O,outcome,[3],inactive
COC(=O)CSc1cc(N=c2sc(=O)n3n2CCCC3)c(F)cc1Cl,outcome,[8],inactive
CCOC(=O)NCCOc1ccc(Oc2ccccc2)cc1,AC50,[10],1.98 µM (active)
same,AC50,[1],10 µM (active)
S=C(S)NCCNC(=S)S.[Mn+2].[S-]C([S-])=NCCN=C([S-])[S-].[Zn+2],outcome,[8],inactive
same,AC50,[1],1.63 µM (active) and 1.92 µM (active) and 4.37 µM (active)
same,outcome,[7],inactive
CC(C)(c1ccc(O)cc1)c1ccc(O)cc1,AC50,[9],12.1 µM (active)
same,outcome,[9],inactive
same,AC50,[1],5.49 µM (active) [middle of 4 runs]
same,AC50,[3],4.1 µM (active) [middle of 4 runs]
same,AC50,[4],2.98 µM (active) [middle of 4 runs]
same,AC50,[5],1.16 µM (active) [middle of 4 runs]
same,AC50,[7],4.5 µM (active) [middle of 4 runs]
CCCN(CCC)c1c([N+](=O)[O-])cc(C(F)(F)F)c(N)c1[N+](=O)[O-],AC50,[8],6.02 µM (active)
CCCCCCC(C)OC(=O)COc1nc(F)c(Cl)c(N)c1Cl (stereo not given),outcome,[8],inactive
same,outcome,[1],inactive
same,AC50,[2],7.6 µM (active)
same,outcome,[4],inactive
COC(=O)c1c(Cl)nn(C)c1S(=O)(=O)NC(=O)Nc1nc(OC)cc(OC)n1,AC50,[1],2.89 µM (active)
CCNc1nc(N)nc(Cl)n1,outcome,[4],inactive
CCCCOC(=O)C(C)Oc1ccc(Oc2ccc(C(F)(F)F)cn2)cc1 (stereo not given),AC50,[4],1.17 µM (active)
S=C([S-])NCCNC(=S)[S-].[Mn+2],AC50,[8],5.5 µM (active)
same,AC50,[1],10 µM (active)
same,AC50,[7],10000 nM (active)
COc1nc(C)nc(NC(=O)NS(=O)(=O)c2ccccc2OCCCl)n1,AC50,[10],1.07 µM (active)
O=C(c1ccc(O)cc1O)c1ccc(O)cc1O,AC50,[9],6.26 µM (active)
same,AC50,[8],4.04 µM (active)
same,AC50,[2],5.88 µM (active)
Cc1nn(C)c(Oc2ccccc2)c1C=NOCc1ccc(C(=O)OC(C)(C)C)cc1,outcome,[4],inactive
same,outcome,[7],inactive
CCC(O)=C1C(=O)CC(C(=O)O)CC1=O (stereo not given),outcome,[2],inactive
C#CCOC(=O)[C@@H](C)Oc1ccc(Oc2ncc(Cl)cc2F)cc1,AC50,[9],0.777 µM (active)
same,AC50,[8],1.64 µM (active)
same,outcome,[3],inactive
same,AC50,[5],1.1 µM (active)
same,AC50,[6],0.31 µM (active)
